Experimental data from PubChem BioAssay AID651812 (National Center for Advancing Translational Sciences (NCATS), 2012).
Screen size: about 2,100 compounds; about 650 (31%) were called active. About 16% were inconclusive and are not listed. The call rests on the fitted dose curve; in most records, active means well fitted inhibition curve with a large enough effect; inconclusive means small, poorly fitted or top-dose-only effect; inactive means flat fitted curve, though single readings scatter. Some of the results follow. Where a call stands in place of a potency, no number is given.

Experiment: qHTS for inhibitors of Vif-A3G interactions: Cherry picks; further: nearly all actives have a fitted effect of over 80% in size
Details: HeLa A3G-eYFP + Vif (tagged APOBEC3G with the HIV-1 protein that degrades it), 24 h; Potency: eYFP fluorescence increase; series mostly up to 36.9 µM
Outline: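 Cherry-picked compounds tested at several concentrations on A3G-eYFP/Vif HeLa cells for 24 hours; loss of Vif-driven degradation read as eYFP fluorescence by cytometric plate imaging, 488 nm excitation, 500-530 nm emission.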
Potency means the concentration at half of the fitted maximal effect.

SMILES	Potency
O=C(N/N=C/c1ccc2c(c1)OCO2)c1ccc2c(c1)OCCO2	inactive
NC(=O)CSc1nc2c(sc3ccccc32)c(=O)n1CCCC(=O)NCC1CCCO1 (stereo unspecified)	inactive
Cn1cccc1/C=C1\CC(C(C)(C)C)C/C(=C\c2cccn2C)C1=O (stereo unspecified)	7.31 µM (active)
COc1cc(N2CCCC2)c(OC)cc1/C=C1/NC(=S)NC1=O	2.5 µM (active)
CCN(CC)c1ccc(NC(=O)c2ccc(=O)[nH]c2)cc1S(=O)(=O)Nc1ccccc1OC	inactive
N#CCc1ccc(NC(=O)/C=C/c2ccc([N+](=O)[O-])o2)cc1	8.2 µM (active)
O=C(CSc1nc(-c2ccco2)cc(C(F)(F)F)n1)Nc1cccnc1	inactive
CCCNc1c(F)c(F)c2c(C)c3ccccc3nc2c1F	17.7 µM (active)
CN1C(=O)/C(=C/c2ccccc2OCc2ccc(F)cc2)N(C)C1=S	23.1 µM (active)
CCOc1ccc(S(=O)(=O)N(CC(=O)N/N=C/c2ccc(-c3ccc([N+](=O)[O-])cc3)o2)c2ccccc2)cc1	inactive
COc1cc(C2C(C#N)=C(N)Oc3cc(O)ccc32)cc(OC)c1OC (stereo unspecified)	inactive
O=C1CC(c2ccccc2)Cc2[nH]c(=O)c(-c3nc(-c4cccc(Cl)c4)cs3)cc21 (stereo unspecified)	inactive
CC(=O)c1cccc(-c2ccnc3c2CC(C(=O)NCc2ccc(F)c(F)c2)O3)c1 (stereo unspecified)	inactive
C=C(C)CNC(=S)N/N=C1\CCCCc2ccccc21	inactive
CSc1ccccc1NC(=O)COC(=O)/C=C/c1ccco1	inactive
O=C(O)CSc1c2ccccc2cc2ccccc12	inactive
COc1ccc(NC(=O)c2sc3nc(-c4ccc(OC)cc4)cc(C(F)(F)F)c3c2N)cc1	0.731 µM (active)
Cc1c(C(=O)C(=O)N2CCCc3ccccc32)c2ccccc2n1C	inactive
COc1cc(/C=C2/SC(=S)N(Cc3ccccc3)C2=O)cc(OC)c1O	inactive
COC(=O)c1ccc(Nc2c([N+](=O)[O-])ccc3nonc23)cc1	20.6 µM (active)
Cc1cc(C)cc(C(=O)N2CC(=O)Nc3ccccc32)c1	inactive

SMILES	Potency
CCOc1cc(/C=C/C(=O)c2ccc(OC)c(CN3CCOCC3)c2)cc(Br)c1O	18.4 µM (active)
Cc1ccc(Nc2nc(-c3cccnc3)nc3ccccc23)cc1	inactive
CC(=O)c1cccc(-c2ccnc3c2CC(C(=O)NCC2CCOCC2)O3)c1 (stereo unspecified)	inactive
CC(=O)Nc1ccc2nc(NC(=O)c3ccc([N+](=O)[O-])o3)sc2c1	inactive
Nc1[nH]c2cc([N+](=O)[O-])ccc2c1-c1ccccn1	8.2 µM (active)
Cc1c(=O)n(OCc2ccc(Cl)cc2)c2ccccc2[n+]1[O-]	inactive
COC(=O)c1ccc(NC(=O)CC2Nc3cc(C)c(C)cc3NC2=O)cc1 (stereo unspecified)	23.1 µM (active)
N#C/C(=C\c1ccccc1[N+](=O)[O-])C(=O)NCc1ccccc1	inactive
Cc1ccc(C2=NN(C(=O)c3cccs3)C(c3ccccc3O)C2)cc1 (stereo unspecified)	inactive
O=C(NCc1cccnc1)c1cccc(NS(=O)(=O)c2ccc(Br)cc2)c1	inactive
Cc1ccccc1/C=C\c1nc2ccccc2c(=O)[nH]1	inactive
CCOC(=O)c1ccc(N=Nc2c(C)c(C#N)c(O)[nH]c2=O)cc1	inactive
CN(C)c1ccc(/C=C/c2cnnc3ccccc23)cc1	20.6 µM (active)
Cc1noc(C)c1COc1ccc(C(=O)NNC(=O)c2ccccc2F)cc1	inactive
O=c1[nH]ncc2c3ccccc3n(Cc3cccc(Cl)c3)c12	23.1 µM (active)
NC(=S)N/N=C/c1cccc(O)c1O	inactive
N#CC(C(=O)NCc1ccccc1)c1nc2ccccc2nc1N1CCCC1 (stereo unspecified)	18.4 µM (active)
CC(C)(C)OC(=O)NCc1ccc(NC(=O)c2nc[nH]c2C(=O)NCCCNC(=O)c2[nH]cnc2C(=O)Nc2ccc(CNC(=O)OC(C)(C)C)cc2)cc1	inactive
CCCCN1C(=O)/C(=C2/Sc3ccccc3N2C)S/C1=N\c1ncn[nH]1	18.4 µM (active)
COc1cc(C(=O)NCCOc2cc(C)cc(C)c2)cc(OC)c1OC	inactive
COc1ccc2c(C)cc(SCC#N)nc2c1	18.4 µM (active)

SMILES	Potency
COc1cc(C(=O)N/N=C/c2ccccn2)cc(OC)c1OC	inactive
Nc1c(C(=O)N/N=C/c2ccc(F)cc2)oc2nc(-c3ccccc3)cc(-c3ccco3)c12	12.5 µM (active)
O=C1NC(c2ccccc2Br)=N/C1=C\c1ccco1	inactive
COc1ccc(S(=O)(=O)N2N=C(C)Oc3ccccc3C2=O)cc1	inactive
CCCN1C(=O)C(Cc2nc3ccccc3c(=O)n2CC)c2cc(Br)ccc21 (stereo unspecified)	inactive
NC(=O)c1ccc(Cn2c(C(=O)c3cc(Cl)c(N)c(Cl)c3)c3ccccc3[n+]2[O-])cc1	inactive
O=C(/C=C/c1ccco1)NC(=S)Nc1cccc(-c2nc3ccccc3o2)c1	inactive
O=C1CC(c2ccccc2F)c2cc3c(cc2N1)CCC3 (stereo unspecified)	inactive
CCCCOc1ccc(/C=C/C2=CC(C)(C)NC(=S)N2)cc1OCC	inactive
Cc1nnc(N2C(=O)c3cccc4c([N+](=O)[O-])ccc(c34)C2=O)s1	18.4 µM (active)
COc1cc2ccccc2cc1C(=O)N/N=C/c1cccnc1	inactive
O=c1c(Cl)c2oc3ccccc3nc-2c2ccccc12	18.4 µM (active)
Cn1c(=O)c2cc(NC(=O)NCc3ccc(F)cc3)ccc2n1C/C=C/c1ccccc1	inactive
COC(=O)c1sc(NC(=O)c2ccc([N+](=O)[O-])o2)c(C#N)c1C	inactive
C/C(=N\NC(=O)C(C)n1nc(C)c([N+](=O)[O-])c1C)c1ccccc1O (stereo unspecified)	inactive
O=C(C(=O)N1CCN(c2ccccc2Cl)CC1)c1c[nH]c2ccccc12	inactive
CCN(CC)c1ccc(/C=C2\SC(N)=NC2=O)cc1	inactive
COC(=O)C1=C(Nc2ccc(C)cc2)C=C(C)C(C(=O)OC)C1c1cccc(OC)c1 (stereo unspecified)	inactive
COc1ccc(-c2ccc3c(c2)S(=O)(=O)c2cccc(C(=O)NCCOc4ccccc4)c2C3=O)cc1OC	12.5 µM (active)
